Laboratory results published in PubChem BioAssay AID1159580 (chemical genetic matrix, 2015).
“And” between values parts separate entries of the source, which are not always exact repeats. Identical values can stand only once. Screen size: about 5,500 compounds; about 2,000 (36%) were called active. Roughly 18% stayed inconclusive and do not appear here. No stated cut-off is given here; in the data, active means normalized growth mostly below about 0.91 (no sharp cut-off); inconclusive means no clear call, values can overlap the other calls; inactive means mostly above about 0.92. This is one part of the list.

Test: chemical genetic growth profiling, strain panel (AID 1159580);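 further: tested at 20 µM; growth read once vehicle control cultures reached saturation at 30 °C; 1 = growth at the plate median or of vehicle wells; lower values mean less growth of the strain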
Conditions: S. cerevisiae deletion strains, growth OD

Measured: normalized growth

CC(C)N1C(=O)c2ccccc2NS1(=O)=O
inactive: locus YAL013W, strain DEP1, hits give low values 1 | locus YAL021C, strain ccr4, hits give low values 0.947 | locus YAL026C, strain drs2, hits give low values 0.976 | locus YAL030W, strain snc1, hits give low values 0.963 | locus YBL061C, strain skt5, hits give low values 0.973 | locus YBR009C, strain hhf1, hits give low values 0.961 | locus YBR021W, strain FUR4, hits give low values 0.966 | locus YBR023C, strain chs3, hits give low values 0.983 | locus YBR171W, strain sec66, hits give low values 0.968 | locus YBR229C, strain ROT2, hits give low values 1 | locus YBR231C, strain swc5, hits give low values 0.994 | locus YBR279W, strain paf1, hits give low values 0.977 | locus YCL011C, strain gbp2, hits give low values 0.962 | locus YCL016C, strain dcc1, hits give low values 0.969 | locus YCL029C, strain bik1, hits give low values 0.999 | locus YCL069W, strain vba3, hits give low values 0.969 | locus YCR088W, strain abp1, hits give low values 0.978 | locus YDL005C, strain med2, hits give low values 0.973 | locus YDL035C, strain GPR1, hits give low values 1.01 | locus YDL040C, strain nat1, hits give low values 0.972 | locus YDL074C, strain BRE1, hits give low values 1.02 | locus YDL101C, strain DUN1, hits give low values 1.01 | locus YDL134C, strain PPH21, hits give low values 0.998 | locus YDL185W, strain tfp1, hits give low values 1 | locus YDL192W, strain arf1, hits give low values 1.01 | locus YDR001C, strain nth1, hits give low values 0.955 | locus YDR069C, strain doa4, hits give low values 0.995 | locus YDR101C, strain arx1, hits give low values 0.999 | locus YDR137W, strain rgp1, hits give low values 0.971 | locus YDR150W, strain NUM1, hits give low values 0.996 | locus YDR159W, strain sac3, hits give low values 1.02 | locus YDR162C, strain NBP2, hits give low values 1.02 | locus YDR195W, strain ref2 0.935 | locus YDR297W, strain sur2, hits give low values 0.988 | locus YDR318W, strain mcm21, hits give low values 1.01 | locus YDR334W, strain swr1, hits give low values 0.957 | locus YDR335W, strain msn5, hits give low values 0.978 | locus YDR388W, hits give low values 0.998 | locus YDR392W, strain spt3, hits give low values 1.02 | locus YDR502C, strain sam2, hits give low values 1.01 | locus YEL003W, strain gim4, hits give low values 0.973 | locus YEL037C, strain rad23, hits give low values 0.976 | locus YEL061C, strain CIN8 (second series), hits give low values 0.966 | locus YEL061C, strain CIN8, hits give low values 0.992 | locus YER015W, strain faa2, hits give low values 0.966 | locus YER016W, strain bim1, hits give low values 0.965 | locus YER110C, hits give low values 1 | locus YER111C, strain swi4, hits give low values 0.979 | locus YER155C, strain BEM2 (second series), hits give low values 1 | locus YER155C, strain BEM2, hits give low values 0.994 | locus YER167W, strain BCK2, hits give low values 1 | locus YFR010W, strain ubp6, hits give low values 0.96 | locus YGL078C, strain dbp3, hits give low values 0.993 | locus YGL086W, strain mad1, hits give low values 0.996 | locus YGL167C, strain pmr1, hits give low values 0.958 | locus YGL173C, strain kem1, hits give low values 0.979 | locus YGL227W, strain vid30, hits give low values 0.989 | locus YGL240W, strain doc1, hits give low values 1 | locus YGL248W, strain PDE1, hits give low values 1.01 | locus YGL253W, strain hxk2, hits give low values 0.984 | locus YGR078C, strain PAC10, hits give low values 0.995 | locus YGR135W, strain pre9, hits give low values 1.01 | locus YGR229C, strain SMI1, hits give low values 1.02 | locus YGR252W, strain gcn5, hits give low values 1.01 | locus YHR013C, strain ard1, hits give low values 0.95 | locus YHR027C, strain rpn1, hits give low values 0.968 | locus YHR030C, strain SLT2, hits give low values 0.972 and 0.994 | locus YHR079C, strain IRE1 (second series), hits give low values 1 | locus YHR079C, strain IRE1, hits give low values 0.982 | locus YHR094C, strain hxt1, hits give low values 0.996 | locus YHR129C, strain ARP1, hits give low values 0.996 | locus YHR142W, strain chs7, hits give low values 0.962 | locus YHR200W, strain rpn10, hits give low values 0.995 | locus YIL066C, strain RNR3, hits give low values 1.03 | locus YIL073C, strain SPO22, hits give low values 1.07 | locus YIL125W, strain kgd1, hits give low values 1.01 | locus YIR030C, strain dcg1, hits give low values 0.997 | locus YJL092W, strain hpr5, hits give low values 0.971 | locus YJL095W, strain BCK1 (second series), hits give low values 0.969 | locus YJL095W, strain BCK1, hits give low values 1.01 and 0.986 | locus YJL115W, strain asf1, hits give low values 0.956 | locus YJL129C, strain trk1, hits give low values 0.961 | locus YJL134W, strain LCB3, hits give low values 1 | locus YJL154C, strain vps35, hits give low values 0.963 | locus YJL164C, strain tpk1, hits give low values 0.988 | locus YJL166W, strain qcr8, hits give low values 0.987 | locus YJL168C, strain set2, hits give low values 1 | locus YJL187C, strain SWE1 (second series), hits give low values 0.997 | locus YJR043C, strain POL32, hits give low values 1 | locus YJR066W, strain TOR1, hits give low values 0.962 | locus YJR075W, strain HOC1, hits give low values 1.02
